A selection: hits, their analogues and other compounds. The true share with any hit is near 1.5%.
NPR2 activator: human GC-B receptor activators, primary screen, HEK293 GC-B cells, cGMP TR-FRET, EC30 CNP | 370,000 compounds, 0.11% hits | Atrial natriuretic peptide receptor 2 (Homo sapiens), P20594 | 0% at EC30 CNP, 100% saturating CNP | activation, % at 10 µM;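 active = activation at 10 µM reaching about 35% in either raw or pattern-adjusted values, limit read from the data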
Neddylation inh: inhibitors of cullin neddylation, primary screen, biochemical, TR-FRET, uHTS, NAE and Ubc12 | inhibition, % at 25 µM | 360,000 compounds, 0.58% hits | AID 651699, 2012; in the data active = inhibition above about 36%
NadD inh: inhibitors of S. aureus NadD, primary screen, biochemical, colorimetric, uHTS | Nicotinate-nucleotide adenylyltransferase NadD (Staphylococcus aureus N315) | purified NadD enzyme, colorimetric absorbance read-out | inhibition, % at 20 µM | 360,000 compounds, 0.78% hits | AID 602399, 2012; in the data active = inhibition above about 26%
GC-A act: GC-A stimulated cGMP production enhancers – HEK293 GC-A cells, cGMP TR-FRET, EC30 ANP, primary screen | Atrial natriuretic peptide receptor 1 (Homo sapiens), P16066 | 0% at EC30 ANP, 100% saturating ANP | activation, % at 10 µM | 370,000 compounds, 0.14% hits; in the data active = activation above about 40%
NadD inh conf: inhibitors of S. aureus NadD, confirmation, biochemical, colorimetric, single concentration; shares compounds with NadD inh; purified S. aureus NadD, colorimetric enzyme assay; inhibition, % at 20 µM; 2,000 compounds, 13% hits; in the data active = inhibition mostly above about 42%, no sharp cut-off; inactive = mostly below about 42%
Starred values were filed as active, the others as inactive; . = not tested or not shown.

SMILES | NPR2 activator | Neddylation inh | NadD inh | GC-A act | NadD inh conf
FC(F)(F)c1cc(-c2ccco2)nc(NCc2ccco2)n1 | 1 | 14 | 34* | 1 | 40
Cc1ccccc1C(=O)N[C@H](C(=O)N1CCC[C@H]1C(=O)NC1CCCC1)C1CCCCC1 | 1 | . | . | 3 | .
Clc1ccc(-c2csc(NCC3CCCO3)n2)cc1 (configuration not stated) | 1 | . | . | 1 | .
CC1(C)Cc2c(sc(NC(=O)c3ccc(S(=O)(=O)N4CCCCCC4)cc3)c2C(N)=O)C(C)(C)N1 | 4 | 30 | -5 | -6 | .
CCCCN1CN2Cc3ccccc3C2CS1(=O)=O (configuration not stated) | 4 | . | . | 0 | .
COc1ccccc1N1CCN(C(=O)c2ccc3c(c2)nc(C)n3-c2cc(OC)c(OC)c(OC)c2)CC1 | 22 | . | . | 14 | .
CCN(CC)C(=O)O[C@H]1CC[C@@]23CCCN2C(=O)CCC[C@H]3[C@H]1C | -2 | . | . | -1 | .
CC1(C)CC1C(=O)Nc1ccc([N+](=O)[O-])cc1Br (configuration not stated) | 3 | -16 | -7 | 0 | .
O=C(Nc1ccc(-c2csc(Nc3ccccc3)n2)cc1)c1cc([N+](=O)[O-])cc(C(F)(F)F)c1 | 2 | -32 | 32* | -4 | 12
Cc1cc2nc(-c3cccc(Br)c3)c(Cc3ccsc3)n2c(C)c1Br | -8 | -19 | 41* | -11 | 19
O=C1CCNc2ccc(-c3ccccc3)cc21 | -6 | 21 | 5 | 5 | .
CN1CCc2c(sc(/N=C/c3c[nH]c4ccccc34)c2C#N)C1 | -4 | -278 | 44* | -22 | -14
Cn1c(=O)[nH]c(=O)c2c1[nH]c(=S)n2CCCc1ccccc1 | -2 | -7 | 32* | -4 | 21
O=C(OCc1cc(=O)n2ccsc2n1)c1ccccc1O | 4 | 16 | -2 | -3 | .
O=[N+]([O-])c1ccccc1/C=C/C=N/Nc1nc(N2CCCCC2)nc(N2CCCCC2)n1 | 4 | 0 | 14 | -4 | .
O=c1cc(O)c2sc(Nc3ccc(Cl)c(F)c3)nc2[nH]1 | 1 | 15 | 38* | -10 | 8
C=CCN(CC#CC(=C)C)CC1CC1 | 3 | . | . | 4 | .
CCOC(=O)CC[C@@H]1CC[C@]2(CCCN(C(=O)c3ccccc3)C2)O1 | 4 | . | . | 6 | .
Cc1ccc(-c2cc(-c3ccccc3)c(C#N)c(N)n2)o1 | 10 | 38 | 41* | 14 | 48
CCOC(=O)C1=C(C)N=c2s/c(=C\c3ccc(O)c([N+](=O)[O-])c3)c(=O)n2C1c1ccccc1OC (configuration not stated) | 0 | -56 | 38* | -7 | 5
Cc1nnc(NC(=O)c2ccc(S(=O)(=O)N3CCCCC3)cc2)s1 | -2 | -21 | 2 | 1 | .
Cc1ccc(C(=O)OCC(=O)Nc2sc3c(c2C#N)CCCC3)cc1NC(=O)c1ccco1 | 0 | 1 | 59* | -7 | 17
CC(C)[C@H](N)C(=O)N[C@H](C(=O)N1CCC2CCN(S(=O)(=O)c3ccccc3)CC21)C(C)C (some centres not stated) | 0 | . | . | 3 | .
OCCC(N1CCOCC1)C(O)(c1ccccc1)c1ccccc1 (configuration not stated) | -3 | . | . | 2 | .
COc1ccc(-n2c(SCC(N)=O)nnc2-c2ccc(NS(=O)(=O)c3ccc(C)cc3)cc2)cc1 | -1 | 0 | 7 | -7 | .
N#C/C(=C\Nc1ccc2cn[nH]c2c1)c1nc(-c2ccc(Cl)cc2)cs1 | -8 | 3 | 40* | 2 | 3

Assay outcomes from PubChem.
